# A number with no mark means an inactive call.
# Test system: Plasmodium falciparum NF54-HGL (transmission to Anopheles stephensi)
# Assay: percentage of barcode signal found in uninfected mosquitoes (transmission-blocking activity); higher = stronger blocking of transmission to mosquito, active = 80 or more
# Conditions: gametocyte preincubation time 24 h, readout time post-feed 8 days
# Description: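 The mixture was fed to Anopheles stephensi in 96-well plates as blood meals tagged with DNA-barcoded Asaia bacteria. Eight days later, mosquitoes were classed infected or uninfected by luminescence (mean + 5 SD of unfed controls). Barcodes were quantified by Luminex MagPlex-TAG in the pooled uninfected and infected Asaia cultures, background-corrected, and the score is % of barcode signal in uninfected mosquitoes = 100*Iu/(Iu+Ii).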
Compound,percentage of barcode signal found in uninfected mosquitoes (10 µM),percentage of barcode signal found in uninfected mosquitoes (20 µM)
O=C(Nc1cccnc1)c1c(O)c2cccc3c2n(c1=O)CC3,20.2%,
CNC(=O)c1cc(S(=O)(=O)N2CCN(c3ccccn3)CC2)cs1,37.8%,
Nc1cccnc1Nc1ccc(Cl)cc1,,54.5%
CCC(NC(=O)c1ccccc1NC(=O)c1ccc(C)cc1)C(=O)OC (centres undefined),,95.2% (active)
O=C(Nc1c(O)cccc1-c1nc2c(C(=O)O)cccc2o1)c1cc(-c2ccccc2)on1,,20.8%
CCCS(=O)(=O)N1CCC(CO)(Cc2ccccc2C(F)(F)F)CC1,39.3%,
CS(=O)(=O)c1ccccc1C(=O)N(Cc1ccccc1)c1ccccc1,5.09%,
CCOc1ccc(-c2nc(NC(=O)CS(=O)(=O)c3ccccc3)sc2C)cc1,-3.11%,
O=C1N(Cc2cc3ccccc3s2)CC2CN(Cc3ccccc3)CCN12 (centres undefined),58.1%,
Cc1ccc(NC(=O)CC2COc3ccccc3O2)cc1Cl (centres undefined),38.8%,
N#Cc1ccc(-c2cnc(N)c(-c3ccc(C(N)=O)cc3)n2)cc1,69.6%,
CN1CCC(NCc2cccc(-c3ccc(S(=O)(=O)NCc4ccccc4)cc3)c2)CC1,,98.6% (active)
COc1ccc(Oc2ccc([C@@H](C)N(C)c3ncc4c(N)nc(N)nc4n3)cc2)cc1,,72.1%
COc1cc(C2=NCCN2)ccc1-n1cc(-c2cccc(C3=NCCN3)c2)nn1,46.2%,
c1ccc(-c2nc(NC3CCCCC3)cc(C3CC3)n2)nc1,,99.2% (active)
CC(Oc1ccccc1)C(=O)Nc1nc(-c2ccccn2)cs1 (centres undefined),84.2% (active),
O=C(NC1CC1)c1ccc(N2CCOc3ccc(Cl)cc32)s1,49.7%,
CC(C)=CCC/C(C)=C\CNCCNC1C2CC3CC(C2)CC1C3 (centres undefined),,81.8% (active)
CC(C)(C)n1nc(-c2ccccc2)c2c(N)ncnc21,-3.29%,
O=C(Nc1ccnc(-c2cccnc2)n1)c1cc(C(F)(F)F)cc(C(F)(F)F)c1,46.9%,
CS(=O)(=O)Cc1nc2ccccc2oc1=O,80.3% (active),
O=C(NCc1nnc2n1CCCCC2)c1ccc(-c2ccc(F)cc2)o1,-11%,

Compound,percentage of barcode signal found in uninfected mosquitoes (10 µM),percentage of barcode signal found in uninfected mosquitoes (20 µM)
Cc1ccc(S(=O)(=O)Nc2ccc(CN3CCN(C(=O)c4cccc(C#N)c4)CC3)cc2)cc1,,0.0235%
CS(=O)(=O)N1CCC(CCn2nc(Cc3cccc4ccccc34)c3c(N)ncnc32)CC1,45.3%,
O=C(NC1CCCCC1)N1CCN(Cc2ccc3c(c2)OCO3)CC1,-0.671%,
CC(C)(C)OC(=O)N1CCN(c2nccc(-c3ccc(-c4ccc(Cl)cc4)s3)n2)CC1,20.6%,
Clc1ccc(-n2cc(COc3ccnc4ccccc34)nn2)cc1,,34.4%
Nc1ncnc2c1ncn2C[C@@H](O)[C@@H](O)C(=O)O,39.9%,
CS(=O)(=O)N1CCC(Cn2nc(Cc3cccc4ccccc34)c3c(N)ncnc32)CC1,,28.2%
O=C(Nc1nc(-c2ccccn2)cs1)c1cncn1-c1ccccc1,21.4%,
Cc1ccccc1CN1CCC(O)(c2ccc(Cl)c(C(F)(F)F)c2)CC1,,-0.504%
Cn1ncc2c(N3CCOCC3)nc(NCCc3c[nH]c4ccccc34)nc21,64.2%,
CNC(=O)c1nn(C)c2c1C(C)(C)Cc1cnc(Nc3ccc(N4CCN(C)CC4)cc3)nc1-2,64%,
Cc1cc(Nc2ccc(C(F)(F)F)cc2)n2ccnc2n1,,-1.06%
CC[C@@H]([C@H](C)O)n1ncn(-c2ccc(N3CCN(c4ccc(OC[C@@H]5CO[C@@](Cn6cncn6)(c6ccc(F)cc6F)C5)cc4)CC3)cc2)c1=O,42.4%,
O=C(NCCc1ccccc1)c1cc(-c2cccnc2)cnc1NCC1CC1,,2.28%
Cn1ccnc1CNCCS(=O)(=O)c1cccc(Nc2ccc(-c3cccc(F)c3)cn2)c1,,0.967%
Nc1nccc2ccc(Oc3ccncc3)cc12,,37.6%
OCCc1ccc(Nc2nccc(-c3nnc4ccccn34)n2)cc1,77%,
Nc1ncc(-c2ccc(C(F)(F)F)nc2)cc1-c1ccc(C(F)(F)F)nc1,1.73%,
CCc1nc2ccccc2n1CC(O)COc1cc(C)ccc1Cl (centres undefined),41.3%,
O=C1COCc2ccc(Br)cc2N1Cc1ccc(C(F)(F)F)cc1,22.4%,
N#Cc1ccc(-c2ccc(OCC(N)=O)cc2)cc1,-1.66%,
O=C(NCCN1CCCC1)c1cc(NCCN2CCOCC2)nc2ccc(Cl)cc12,,88% (active)
